Consider 8 compounds from PubChem BioAssay (EPA / NIEHS).

Records with an inconclusive call do not appear. Some compounds were tested as several samples or in several runs, with calls that do not always agree. Calls of active or inactive are those of the source. The calls were made as follows, unless noted: active = hit-call score of the fitted dose curve at least 0.9, where 1 is the maximum; inactive = score below 0.9.

In general, AC50 refers to the concentration giving half of the maximal activity seen.

Test [1] is described as follows: BSK_3C_VCAM1: BioMAP Diversity Plus: 3C Assay for Vascular cell adhesion molecule 1 (VCAM1) Biomarker Activity (AID 2282999). The note with it: BioMAP 3C HUVEC, VCAM1 ELISA, cytokine-stimulated; actives raise or lower the signal. The essentials:
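Human umbilical vein endothelial cells were dosed with compound for 24 h, after which cell-surface VCAM-1 was quantified by ELISA. Bidirectional curve fitting used DMSO as negative control and activity baseline.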
A general note: In an ELISA, binding on a coated surface is turned into a signal by an enzyme label.

The nature of test [2]: BSK_4H_Eotaxin3: BioMAP Diversity Plus: 4H Assay for Eotaxin 3 Biomarker Activity (AID 2283000).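 As to outcome: CCL26 protein level quantified by ELISA in parallel with SRB cytotoxicity check.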 Conditions: primary human endothelial cells (HUVEC); actives raise or lower the signal. Summed up: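 Endothelial primary cells (human umbilical vein) exposed to compound for 24 h. ELISA detection of Eotaxin-3.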
The target of test [3] is human Peroxisome Proliferator-activated Receptor delta (PPARd), PPARD (gene 5467) (UniProt Q03181). Description: ATG_PPARd_TRANS: Attagene TRANS-FACTORIAL HepG2 Assay for human Peroxisome Proliferator-activated Receptor delta (PPARd) (AID 2283002; active = hit-call score of the fitted dose curve at least 0.9, where 1 is the maximum). The essentials: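 Multiplexed trans-activation format: HepG2 liver cells expressing exogenous NR-Gal4 chimeras and GAL4-UAS reporters were exposed for 24 h. Reporter mRNA was detected by RT-PCR with capillary electrophoresis fluorescence; activity fitted as gain of signal relative to DMSO.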
Sequence of human Peroxisome Proliferator-activated Receptor delta (PPARd), PPARD (gene 5467) (Q03181 whole entry, looked up, the tested form may be a part): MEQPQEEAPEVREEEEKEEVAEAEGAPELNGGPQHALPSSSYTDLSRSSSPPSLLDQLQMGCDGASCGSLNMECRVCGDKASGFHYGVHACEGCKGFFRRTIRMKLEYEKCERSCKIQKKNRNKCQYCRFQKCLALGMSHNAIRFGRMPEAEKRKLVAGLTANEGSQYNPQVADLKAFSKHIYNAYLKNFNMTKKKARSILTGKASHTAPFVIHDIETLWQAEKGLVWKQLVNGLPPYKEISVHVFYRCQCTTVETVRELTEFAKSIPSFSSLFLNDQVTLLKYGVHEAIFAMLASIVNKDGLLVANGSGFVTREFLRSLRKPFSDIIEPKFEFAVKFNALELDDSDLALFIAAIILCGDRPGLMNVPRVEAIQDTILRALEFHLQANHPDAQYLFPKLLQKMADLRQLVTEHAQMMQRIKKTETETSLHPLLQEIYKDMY

Test [4] has as its target human Retinoic Acid Receptor beta (RARb), RARB (gene 5915) (UniProt P10826). Description: ATG_RARb_TRANS: Attagene TRANS-FACTORIAL HepG2 Assay for human Retinoic Acid Receptor beta (AID 2283004; active = hit-call score of the fitted dose curve at least 0.9, where 1 is the maximum). The essentials:
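HepG2, transient MRTU transfection, NR–Gal4 chimera, 24 h treatment; RT-PCR plus CE fluorescence detection of reporter mRNA; gain of signal vs DMSO.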

For test [5], the target named is Retinoic acid receptor alpha (Homo sapiens) (UniProt P10276). Description: ATG_RARa_TRANS: Attagene TRANS-FACTORIAL HepG2 Assay for human Retinoic Acid Receptor alpha (RARa) (AID 2283005; active = hit-call score of the fitted dose curve at least 0.9, where 1 is the maximum). Summed up:
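HepG2 cells transiently transfected with multiple reporter units expressing chimeric RARα-GAL4 fusion, with GAL4-UAS-driven reporters. After 24 h compound exposure, reporter mRNA induction quantified by RT-PCR and capillary electrophoresis with fluorescent labeling; gain-of-signal fitted relative to DMSO control.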

Test [6] can be described thus: BSK_3C_Proliferation: Cell Proliferation Assessment in the BioMAP Diversity Plus: 3C Assay (AID 2283006).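 As to AC50: potency may reflect either rise or fall in cell number versus DMSO.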 The note with it: primary human endothelial cells (HUVEC). The essentials: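 Read-out is total protein by SRB absorbance at 560 nm, taken as a proxy for relative cell number. Primary human umbilical vein endothelium cultured below confluence was dosed for 48 h, TCA-fixed and SRB-stained; curves were fitted bidirectionally versus DMSO.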

Test [7] addresses Peroxisome proliferator-activated receptor gamma (Homo sapiens) (UniProt P37231). Description: ATG_PPARg_TRANS: Attagene TRANS-FACTORIAL HepG2 Assay for human Peroxisome Proliferator-activated Receptor-gamma (PPARg) (AID 2283007; active = hit-call score of the fitted dose curve at least 0.9, where 1 is the maximum). The essentials:
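Human hepatoma HepG2, transient MRTU transfection, 24 h treatment. mRNA reporter signal by RT-PCR plus capillary electrophoresis, fluorescence detection; fitted for increase over DMSO negative control.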

For test [8], the target named is Nuclear receptor subfamily 1 group I member 2 (Homo sapiens) (UniProt O75469). The test is described as follows: ATG_PXR_TRANS: Attagene TRANS-FACTORIAL HepG2 Assay for human Pregnane X Receptor (PXR) (AID 2283008; active = hit-call score of the fitted dose curve at least 0.9, where 1 is the maximum). Summed up:
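Measures mRNA induction of a GAL4-UAS-driven reporter in human HepG2 cells transiently expressing PXR fused to Gal4, following 24 h treatment. DMSO served as negative control and baseline.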

Test [9] addresses human RAR-related Orphan Receptor gamma (RORg), RORC (gene 6097) (UniProt P51449). The test is described as follows: ATG_RORg_TRANS: Attagene TRANS-FACTORIAL HepG2 Assay for human RAR-related Orphan Receptor gamma (RORg) (AID 2283011; active = hit-call score of the fitted dose curve at least 0.9, where 1 is the maximum). Summed up:
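Activity is scored as increase in GAL4-UAS reporter mRNA over DMSO, detected by fluorescent RT-PCR and capillary electrophoresis in HepG2 cells transiently expressing a RORg-Gal4 chimera, 24 h after dosing.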

Test [10] deals with Retinoic acid receptor RXR-alpha (Homo sapiens) (UniProt P19793). The test is described as follows: ATG_RXRa_TRANS: Attagene TRANS-FACTORIAL HepG2 Assay for human Retinoid X Receptor alpha (RXRa) (AID 2283012; active = hit-call score of the fitted dose curve at least 0.9, where 1 is the maximum). The essentials:
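Transient transfection of human HepG2 with multiple GAL4-UAS reporter constructs; 24 h compound exposure; total RNA isolated, reverse-transcribed, PCR-amplified, 6-FAM labelled, HpaI-cut, resolved by capillary electrophoresis. Positive-direction fit versus DMSO.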

In test [11] the target is human Retinoid X Receptor beta (RXRb), RXRB (gene 6257) (UniProt P28702). Description: ATG_RXRb_TRANS: Attagene TRANS-FACTORIAL HepG2 Assay for human Retinoid X Receptor beta (RXRb) (AID 2283013; active = hit-call score of the fitted dose curve at least 0.9, where 1 is the maximum). Summed up:
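Transfect HepG2 with GAL4-UAS multi-reporter constructs (chimeric NR-Gal4, TRANS format); dose compound 24 h; isolate RNA, RT-PCR, FAM primer extension, HpaI digest; quantify by capillary electrophoresis; positive direction vs DMSO.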

Test [12] addresses human Thyroid Receptor alpha (THRa1), THRA (gene 7067) (UniProt P10827). Description: ATG_THRa1_TRANS: Attagene TRANS-FACTORIAL HepG2 Assay for human Thyroid Receptor alpha (THRa1) (AID 2283014; active = hit-call score of the fitted dose curve at least 0.9, where 1 is the maximum). Summed up:
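First, HepG2 cells receive multiple GAL4-UAS reporter units and the chimeric receptor. They are then dosed for 24 h, after which RNA is reverse-transcribed, amplified, labelled, HpaI-cut and sized by capillary electrophoresis; gain relative to DMSO is scored.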

Read-out in test [13]: E-selectin (Homo sapiens) (UniProt P16581)
The test is described as follows: BSK_3C_Eselectin: BioMAP Diversity Plus: 3C Assay for Eselectin Biomarker Activity (AID 2283015).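 As to outcome: cell surface E-selectin protein quantified by ELISA 24 h after dosing.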 Conditions: primary human endothelial cells (HUVEC); actives raise or lower the signal. Summed up: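 Human vascular endothelium from umbilical vein is exposed to test chemicals for 24 h. E-selectin levels are read by ELISA and compared with DMSO controls.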

Read-out in test [14]: Interleukin-1 alpha (IL1a), IL1A (gene 3552)
The test is described as follows: BSK_BE3C_IL1a: BioMAP Diversity Plus: BE3C Assay for Interleukin-1 alpha (IL1a) Biomarker Activity (AID 2283016). Conditions: primary human bronchial epithelial cells; actives raise or lower the signal. The essentials:
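BE3C primary human bronchial epithelium; cpd 24 h; IL-1a by ELISA; bidirectional fit vs DMSO; parallel SRB (0.1% SRB, 10% TCA fix, 560 nm) for cytotoxicity.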

Read-out in test [15]: Monocyte Chemoattractant Protein-1 (MCP1), CCL2 (gene 6347)
The test is described as follows: BSK_3C_MCP1: BioMAP Diversity Plus: 3C Assay for Monocyte Chemoattractant Protein-1 (MCP1) Biomarker Activity (AID 2283017). Conditions: primary human endothelial cells (HUVEC); actives raise or lower the signal. Summed up: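 Endothelial cells from human umbilical vein are dosed with chemical, cultured 24 h, then assayed for MCP-1 by ELISA; both increases and decreases are modelled against DMSO controls.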

Read-out in test [16]: Monocyte Chemoattractant Protein-1 (MCP1), CCL2 (gene 6347)
Description: BSK_4H_MCP1: BioMAP Diversity Plus: 4H Assay for Monocyte Chemoattractant Protein-1 (MCP1) Biomarker Activity (AID 2283018). The note with it: primary human endothelial cells (HUVEC); actives raise or lower the signal. The essentials:
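ELISA read-out of MCP-1 from human vascular endothelial primary cells taken at 24 hours after compound exposure. Activity was fitted in both directions relative to DMSO, which served as negative control.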

Read-out in test [17]: Human Leukocyte Antigen - DR isotype (HLADR), HLA-DRA (gene 3122)
The test is described as follows: BSK_3C_HLADR: BioMAP Diversity Plus: 3C Assay for Human Leukocyte Antigen - DR isotype (HLADR) Biomarker Activity (AID 2283019).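 As to outcome: ELISA of cell-surface HLA-DR on HUVEC 24 h after dosing.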 The note with it: primary human endothelial cells (HUVEC); actives raise or lower the signal. Summed up:
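Endothelial cells from human umbilical vein are treated with test chemical; after 24 h, HLA-DR levels are measured by ELISA. Data are fitted in both directions using DMSO as the baseline.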

Read-out in test [18]: Intercellular Adhesion Molecule 1 (ICAM1), ICAM1 (gene 3383)
Description: BSK_3C_ICAM1: BioMAP Diversity Plus: 3C Assay for Intercellular Adhesion Molecule 1 (ICAM1) Biomarker Activity (AID 2283003). The note with it: primary human endothelial cells (HUVEC); actives raise or lower the signal. Summed up: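 ICAM-1 levels measured by ELISA after HUVEC cultures in the 3C system had been dosed for 24 h. Gain or loss of signal relative to DMSO was fitted in both directions.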

Test [19] deals with human Retinoic Acid Receptor gamma (RARg), RARG (gene 5916) (UniProt P13631). The test is described as follows: ATG_RARg_TRANS: Attagene TRANS-FACTORIAL HepG2 Assay for human Retinoic Acid Receptor gamma (RARg) (AID 2283009; active = hit-call score of the fitted dose curve at least 0.9, where 1 is the maximum). Summed up:
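Transient transfection of HepG2 with multi-reporter constructs, then 24 h chemical treatment. Total RNA isolated, reverse-transcribed, PCR-amplified, fluorescently labelled and resolved by capillary electrophoresis; activity scored as mRNA induction versus DMSO.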

Sequence of Nuclear receptor subfamily 1 group I member 2 (Homo sapiens) (O75469 whole entry, looked up, the tested form may be a part): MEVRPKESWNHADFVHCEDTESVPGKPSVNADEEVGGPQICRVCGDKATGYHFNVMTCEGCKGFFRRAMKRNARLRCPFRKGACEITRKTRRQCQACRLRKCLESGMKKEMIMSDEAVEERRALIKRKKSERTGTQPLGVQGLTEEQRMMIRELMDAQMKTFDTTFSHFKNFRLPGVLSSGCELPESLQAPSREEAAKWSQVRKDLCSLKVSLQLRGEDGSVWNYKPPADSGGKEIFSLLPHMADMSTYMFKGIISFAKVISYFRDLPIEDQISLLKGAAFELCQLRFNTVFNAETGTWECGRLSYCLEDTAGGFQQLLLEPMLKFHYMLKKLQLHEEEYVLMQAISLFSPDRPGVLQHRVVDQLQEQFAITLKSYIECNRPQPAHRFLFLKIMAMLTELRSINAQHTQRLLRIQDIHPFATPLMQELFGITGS
Sequence of human RAR-related Orphan Receptor gamma (RORg), RORC (gene 6097) (P51449 whole entry, looked up, the tested form may be a part): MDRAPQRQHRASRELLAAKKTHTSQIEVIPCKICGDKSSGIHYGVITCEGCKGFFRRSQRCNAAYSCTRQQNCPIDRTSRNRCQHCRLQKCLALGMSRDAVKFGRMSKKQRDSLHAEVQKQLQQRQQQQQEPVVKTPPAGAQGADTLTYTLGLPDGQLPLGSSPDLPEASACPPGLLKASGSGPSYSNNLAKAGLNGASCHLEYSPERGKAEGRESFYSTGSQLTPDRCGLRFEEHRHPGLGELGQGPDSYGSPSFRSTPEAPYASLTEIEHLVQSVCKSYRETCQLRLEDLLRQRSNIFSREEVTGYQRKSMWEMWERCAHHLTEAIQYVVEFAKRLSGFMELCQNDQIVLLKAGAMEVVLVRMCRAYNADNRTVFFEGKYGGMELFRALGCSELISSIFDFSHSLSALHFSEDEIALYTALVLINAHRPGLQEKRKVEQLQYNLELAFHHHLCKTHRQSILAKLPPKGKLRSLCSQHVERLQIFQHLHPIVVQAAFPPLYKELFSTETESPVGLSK
Sequence of E-selectin (Homo sapiens) (P16581 whole entry, looked up): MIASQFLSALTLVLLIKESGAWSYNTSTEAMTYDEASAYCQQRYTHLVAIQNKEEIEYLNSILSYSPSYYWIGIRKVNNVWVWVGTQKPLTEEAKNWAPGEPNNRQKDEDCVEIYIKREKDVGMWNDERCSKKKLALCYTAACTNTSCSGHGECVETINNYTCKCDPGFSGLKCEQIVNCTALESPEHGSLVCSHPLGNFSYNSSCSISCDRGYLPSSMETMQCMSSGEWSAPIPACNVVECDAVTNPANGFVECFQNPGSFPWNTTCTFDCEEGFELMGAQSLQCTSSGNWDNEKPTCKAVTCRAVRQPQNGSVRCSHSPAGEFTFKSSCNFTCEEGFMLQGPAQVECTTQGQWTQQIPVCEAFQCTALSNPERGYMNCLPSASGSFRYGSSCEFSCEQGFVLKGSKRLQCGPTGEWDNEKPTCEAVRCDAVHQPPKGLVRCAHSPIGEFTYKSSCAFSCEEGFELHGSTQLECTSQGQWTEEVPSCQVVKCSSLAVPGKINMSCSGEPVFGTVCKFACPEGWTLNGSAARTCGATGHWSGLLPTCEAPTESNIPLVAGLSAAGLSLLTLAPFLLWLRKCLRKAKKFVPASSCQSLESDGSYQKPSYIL
Sequence of human Retinoid X Receptor beta (RXRb), RXRB (gene 6257) (P28702 whole entry, looked up, the tested form may be a part): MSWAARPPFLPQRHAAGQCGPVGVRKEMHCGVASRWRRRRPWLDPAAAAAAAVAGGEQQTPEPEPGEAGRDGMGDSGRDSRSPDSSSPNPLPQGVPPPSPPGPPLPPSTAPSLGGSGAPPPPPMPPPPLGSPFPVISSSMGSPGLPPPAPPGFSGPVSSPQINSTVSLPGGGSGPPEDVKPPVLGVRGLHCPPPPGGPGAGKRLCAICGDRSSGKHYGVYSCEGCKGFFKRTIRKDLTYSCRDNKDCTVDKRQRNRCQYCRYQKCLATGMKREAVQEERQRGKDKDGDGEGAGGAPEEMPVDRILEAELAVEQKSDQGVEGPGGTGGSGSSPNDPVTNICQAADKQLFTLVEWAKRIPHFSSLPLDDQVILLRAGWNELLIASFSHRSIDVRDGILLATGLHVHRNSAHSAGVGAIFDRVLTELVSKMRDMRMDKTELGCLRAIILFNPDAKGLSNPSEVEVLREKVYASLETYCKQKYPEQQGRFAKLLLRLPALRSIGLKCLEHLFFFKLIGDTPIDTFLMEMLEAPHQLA
Sequence of Retinoic acid receptor alpha (Homo sapiens) (P10276 whole entry, looked up, the tested form may be a part): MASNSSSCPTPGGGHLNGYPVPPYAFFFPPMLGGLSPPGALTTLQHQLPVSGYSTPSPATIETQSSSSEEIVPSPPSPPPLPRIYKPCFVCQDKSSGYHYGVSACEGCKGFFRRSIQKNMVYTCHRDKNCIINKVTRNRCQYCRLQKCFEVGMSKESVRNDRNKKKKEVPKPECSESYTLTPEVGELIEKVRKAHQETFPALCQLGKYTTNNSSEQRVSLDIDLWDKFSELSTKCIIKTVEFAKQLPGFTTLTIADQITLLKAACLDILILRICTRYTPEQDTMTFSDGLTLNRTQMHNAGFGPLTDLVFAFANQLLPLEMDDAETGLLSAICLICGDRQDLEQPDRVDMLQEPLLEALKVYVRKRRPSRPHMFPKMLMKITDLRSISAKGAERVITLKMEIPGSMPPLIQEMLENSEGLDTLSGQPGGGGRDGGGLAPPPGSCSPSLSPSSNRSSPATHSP
Sequence of human Retinoic Acid Receptor gamma (RARg), RARG (gene 5916) (P13631 whole entry, looked up): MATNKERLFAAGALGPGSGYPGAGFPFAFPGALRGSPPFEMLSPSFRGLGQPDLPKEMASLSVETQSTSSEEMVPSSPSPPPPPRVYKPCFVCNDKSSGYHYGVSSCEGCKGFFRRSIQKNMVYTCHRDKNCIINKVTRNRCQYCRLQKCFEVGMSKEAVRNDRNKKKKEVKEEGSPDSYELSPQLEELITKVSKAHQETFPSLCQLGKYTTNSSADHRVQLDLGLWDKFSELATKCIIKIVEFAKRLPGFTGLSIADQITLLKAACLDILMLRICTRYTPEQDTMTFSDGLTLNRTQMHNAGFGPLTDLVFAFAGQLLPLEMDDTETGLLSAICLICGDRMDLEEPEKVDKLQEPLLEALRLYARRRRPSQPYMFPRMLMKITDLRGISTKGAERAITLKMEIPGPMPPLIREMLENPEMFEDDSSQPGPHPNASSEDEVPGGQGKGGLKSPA
Sequence of human Retinoic Acid Receptor beta (RARb), RARB (gene 5915) (P10826 whole entry, looked up, the tested form may be a part): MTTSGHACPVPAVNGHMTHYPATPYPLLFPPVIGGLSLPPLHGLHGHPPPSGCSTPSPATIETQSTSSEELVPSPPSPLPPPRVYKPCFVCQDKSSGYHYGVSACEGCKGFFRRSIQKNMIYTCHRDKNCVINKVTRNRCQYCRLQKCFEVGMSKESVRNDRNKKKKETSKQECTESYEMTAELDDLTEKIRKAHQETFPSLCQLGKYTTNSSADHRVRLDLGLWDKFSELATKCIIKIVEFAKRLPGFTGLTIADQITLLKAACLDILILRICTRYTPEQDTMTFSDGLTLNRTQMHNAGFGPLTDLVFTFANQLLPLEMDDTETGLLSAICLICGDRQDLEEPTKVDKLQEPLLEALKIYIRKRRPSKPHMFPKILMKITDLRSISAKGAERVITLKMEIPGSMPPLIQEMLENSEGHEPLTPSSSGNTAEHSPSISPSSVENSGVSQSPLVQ
Sequence of Retinoic acid receptor RXR-alpha (Homo sapiens) (P19793 whole entry, looked up, the tested form may be a part): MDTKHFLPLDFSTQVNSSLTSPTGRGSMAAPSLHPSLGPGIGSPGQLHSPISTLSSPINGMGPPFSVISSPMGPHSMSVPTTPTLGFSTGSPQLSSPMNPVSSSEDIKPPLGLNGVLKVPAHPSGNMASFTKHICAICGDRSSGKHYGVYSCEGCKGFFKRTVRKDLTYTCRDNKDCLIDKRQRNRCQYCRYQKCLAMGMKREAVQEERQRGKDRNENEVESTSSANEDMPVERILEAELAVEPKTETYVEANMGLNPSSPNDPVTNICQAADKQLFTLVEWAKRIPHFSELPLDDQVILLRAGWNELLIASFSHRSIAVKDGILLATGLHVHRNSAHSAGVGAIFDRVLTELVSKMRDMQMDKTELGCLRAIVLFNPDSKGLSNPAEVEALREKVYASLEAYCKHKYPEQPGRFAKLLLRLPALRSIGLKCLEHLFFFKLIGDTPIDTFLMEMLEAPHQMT
Sequence of Peroxisome proliferator-activated receptor gamma (Homo sapiens) (P37231 whole entry, looked up): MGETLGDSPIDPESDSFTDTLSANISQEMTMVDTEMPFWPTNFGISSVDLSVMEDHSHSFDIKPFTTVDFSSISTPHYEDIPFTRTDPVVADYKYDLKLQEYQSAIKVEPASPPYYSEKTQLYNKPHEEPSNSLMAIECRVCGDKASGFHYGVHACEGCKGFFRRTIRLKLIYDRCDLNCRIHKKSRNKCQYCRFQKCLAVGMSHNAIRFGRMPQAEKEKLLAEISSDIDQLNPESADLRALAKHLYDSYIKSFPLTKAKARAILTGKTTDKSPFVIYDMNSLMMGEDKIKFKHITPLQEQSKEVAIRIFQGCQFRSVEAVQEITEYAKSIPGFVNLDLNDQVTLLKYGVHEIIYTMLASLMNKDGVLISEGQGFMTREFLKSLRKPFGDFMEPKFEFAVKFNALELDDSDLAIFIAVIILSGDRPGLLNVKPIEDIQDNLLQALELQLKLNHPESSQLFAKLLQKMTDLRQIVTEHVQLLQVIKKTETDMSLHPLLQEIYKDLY

In the case of `Nc1c(Cl)cc([N+](=O)[O-])cc1Cl`, the outcome in test [1], in [2], in [3], in test [4], in [5] and in test [6] was inactive. Further, the compound was classed as inactive in test [7], in test [8], in [9], in [10], in test [11] and in test [12]. Besides, the result in test [13], in test [14], in [15] and in test [16] was inactive. For the same compound, the half-maximal activity concentration (AC50) in [17] was 28.8 µM (active).

On to `CNC(=O)ON=C(C)SC`, for which the outcome in [1], in test [2], in [3], in [18], in test [6] and in test [7] was inactive. For the same compound, the outcome in [8], in [9], in test [11], in [13], in [14] and in [15] was inactive. Also, the outcome in [16] and in [17] was inactive.

On to `CC1(C(=O)Nc2ccc(O)c(Cl)c2Cl)CCCCC1`, for which the outcome in test [1], in test [2], in test [3], in test [18], in [6] and in test [9] was inactive. Further, the outcome in test [10], in test [13], in [15], in test [16] and in [17] was inactive. In addition, the AC50 in test [7] was 50 µM (active); in test [8], 9.83 µM (active).

Take `CN(C)[C@@H]1C(=O)C(C(N)=O)=C(O)[C@@]2(O)C(=O)C3=C(O)c4c(O)cccc4[C@@](C)(O)[C@H]3[C@H](O)[C@@H]12`: the outcome in test [1], in [2], in test [6], in test [7], in test [8] and in [10] was inactive. Moreover, the call in test [11], in [12], in [13], in test [15], in [16] and in test [17] was inactive. Further, the results for the AC50 in [2] and in [6] were 33 µM (active) and 20 µM (active), respectively.

`CCOP(=O)(NC(C)C)Oc1ccc(SC)c(C)c1` (centres undefined): the outcome in test [1], in test [2], in test [3], in test [4], in test [5] and in [6] was inactive. Besides, the compound was classed as inactive in test [8], in [19], in test [9], in test [10], in test [11] and in test [13]. The outcome in test [15], in test [16] and in [17] was inactive. Also, the AC50 in [7] was 32.3 µM (active).

As to `CCOP(=S)(Oc1cnc(C(C)(C)C)nc1)OC(C)C` (centres undefined), the AC50 in [1] is 36.8 µM (active); in test [2] it was 31.9 µM (active); in test [6], 33.3 µM (active); in test [13], 31.2 µM (active); in test [15], 38 µM (active); in [16], 33.4 µM (active). Besides, the AC50 in test [17] is 31.3 µM (active). The result in test [3], in [5], in test [7], in test [8], in test [19] and in test [10] was inactive. For the same compound, the compound was called inactive in test [11], in [12] and in [14].

Regarding `CCOP(=S)(OCC)SCCSCC`, the outcome in test [1], in test [2], in test [3], in test [4], in test [5] and in test [6] was inactive. The compound was called inactive in test [7], in [8], in test [10], in test [11], in test [12] and in [13]. Also, the result in test [14], in [15], in test [16] and in test [17] was inactive.

For the compound `C=C(C)[C@H]1Cc2c(ccc3c2O[C@@H]2COc4cc(OC)c(OC)cc4[C@@H]2C3=O)O1`, the AC50 is 20 µM (active) in test [1]; 20 µM (active) in [2]; 1.36 µM (active) in test [6]; 0.24 µM (active) in [12]; 20 µM (active) in test [13]; 34.8 µM (active) in test [15]. For the same compound, the AC50 is 29.3 µM (active) in test [16] and 3.82 µM (active) in test [17]. Moreover, the result in test [3], in [18], in test [4], in [5], in [7] and in test [8] was inactive. In addition, the compound was classed as inactive in test [19], in test [9], in test [11] and in test [14].
